Experimental data taken from the supplement of paper PMC6555819.

Columns and labels:
Test in all cases: PBM binding z-score (relative to random genomic background probes); higher = stronger binding; sequences stand for … in GC…GCGATTGACAGCGTAGAATGAAGG
[1] = system: RARb homodimer (NR concentration 270 nM)
Outline: (§1)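 Random background probes are the reference for binding z-scores. These scores derive from regression-normalized fluorescence on custom Agilent 4×180K protein-binding microarrays incubated 1 h with ligand-free nuclear receptor dimers. Binding was detected with antibodies against each partner (one per run).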

[2] = system: RARg:RXRa (NR concentration 270 nM, RXRa partner concentration 90 nM)
Outline: as §1

[3] = system: RARg homodimer (NR concentration 270 nM)
Outline: as §1

[4] = system: RXRa DBDmut IVT, anti-RXR (DBD mutation: RXRa K156A/R161A, NR concentration 90 nM)
Outline: as §1

[5] = system: RXRa homodimer (NR concentration 180 nM)
Outline: as §1

[6] = system: THRa:RXRa (NR concentration 90 nM, RXRa partner concentration 90 nM)
Outline: as §1

[7] = system: THRa homodimer (NR concentration 90 nM)
Outline: as §1

[8] = system: VDR:RXRa (NR concentration 270 nM, RXRa partner concentration 90 nM)
Outline: as §1

[9] = system: VDR homodimer (NR concentration 270 nM)
Outline: as §1

Sequence	PBM binding z-score [1]	PBM binding z-score [2]	PBM binding z-score [3]	PBM binding z-score [4]	PBM binding z-score [5]	PBM binding z-score [6]	PBM binding z-score [7]	PBM binding z-score [8]	PBM binding z-score [9]
CCAGACAGGTGAAATGTAACTCAGTCTGGTACGC	-0.215	0.487	0.478	0.261	0.624	0.0453	-0.307	0.0659	-0.0884
CCTTTCGGGTCACGAGGTTATAGCACGACGAGCG	4.31	6.29	5.8	2.08	7.39	4.52	3.83	5.31	2.77
GCGACTGGGGCAGCAGCAGGTTACCATAACTTAA	0.746	0.167	0.234	-0.331	-0.00155	0.651	-0.162	-0.465	-0.595
ATATGTAGGTTACATCCGGTTCATTCAGGCTATG	1	1.42	1.13	1.95	1.54	2.03	0.768	4.76	4.45
CCTACTGGGCCAAGGTCCTTGATCAGTCAAAGCA	0.00283	-0.396	-0.0984	-1.13	-0.463	-0.0193	-0.503	-0.657	-0.774
GCTATTAGTTGAAAGGGCTACCGAATGATTCTCG	0.228	-0.023	0.197	0.703	0.0628	-0.589	-0.623	-0.406	-0.485
CTCGAAAGGTCGTGCTCAGTTGAGTATACCAAAC	2.57	4.35	3.63	1.71	4.77	2.66	0.251	3.59	0.971
GCTAGTTGGTCAGTAAAAGGTCACACAGCGGTCG	4.98	5.92	5.1	0.686	5.48	3.67	1.78	3.95	2.18
CCGACTGGGGCAAAGTTACCATAACGCACAGCCA	-0.231	0.149	0.374	0.41	0.344	-0.336	-0.499	-0.545	-0.275
TTGAGTAGGTTAGTCGGGGCATTCAGCCAACATA	0.969	0.218	0.145	0.265	0.0452	1.43	0.699	2.47	1.25
TCTTGTAGATCAACAGAGGTTAAGAAAGTGCGCT	1.45	0.848	0.565	0.665	1.68	2.55	-0.186	2.03	0.274
ACTCGGAGGAGAAAGGTCAGAGCTACGCCAGTGA	4.21	4.22	4.04	0.158	4	2.36	-0.0607	2.16	0.437
TGTCAAAGTTCAAAGGTAGCGTAAGTATCCACAC	3.86	5.84	5.8	4.41	6.07	2.76	-0.0719	4.76	3.39
GCTAGCAGGCCATTTGGGTCTCTCAATGACGGGC	-0.614	-0.279	-0.301	-0.264	-0.294	0.0257	-0.703	-0.594	-0.774
CAAACTAGGTAAAAGGTCAAAGTCGAGCCAACCA	4.69	6.32	5.16	1.67	7.54	4.01	1.07	4.86	2.02
ATACCAAGGTGATCGTGAGGTCGTTGAGACTAAC	1.66	2.25	0.747	0.611	1.66	3.4	2.38	2.9	2.82
CAAACTAGGTGACCGGAAGGTCAAAGTCCGCATG	4.4	5.38	3.94	0.562	3.89	3.57	1.86	4	2.49
ATATGTAGGTTAAGGGTCATTCAGGTTGGTTCGC	4.16	4.91	3.76	2.37	6.65	3.68	2.05	5.83	4.42
TCATATAGGTAAATGCTACGTGAAAGTCCGATCT	-0.0537	0.346	0.292	1.58	0.839	-0.0231	0.0102	0.947	0.41
GGAACGAGGGCATTCGAGTTGATCGCATGGCGAT	0.71	1.11	1.52	3.18	0.775	3.44	-0.598	3.61	3.38
ACAGACAGGTGAGCGAAGGTAACTCAGCTGGACG	0.0254	0.199	0.463	-0.651	0.258	1.74	-0.377	-0.641	-0.771
GCTAGTTGGTCAGTAAAAGGTCACACGCCGGTCG	5.37	5.72	5.2	0.626	5.46	3.72	1.66	3.87	1.85
CCGAGTAGGTTATGGGGCAGTCAGGCAACGGTGA	0.983	0.587	0.165	-0.557	0.291	0.277	-0.143	-0.397	-0.221
CCGACTGGGGCATAAGGTCACCATAAGCCAGCCC	4.32	4.86	4.18	0.204	4.29	4.08	4.71	3.15	1.77
CCGACTGGGGCATAAGGTTACCATGAGCCAGCCC	1.89	1.81	0.826	-0.562	1.32	2.05	1.17	0.177	-0.247
AGAACGAGGGGAATGAGTTGATAGCACGGGTGGC	0.0648	0.0895	0.0667	0.224	0.437	0.0318	-0.151	2.09	0.812

Sequence	PBM binding z-score [1]	PBM binding z-score [2]	PBM binding z-score [3]	PBM binding z-score [4]	PBM binding z-score [5]	PBM binding z-score [6]	PBM binding z-score [7]	PBM binding z-score [8]	PBM binding z-score [9]
CCAGTCAGGTGAAAGGTAACTCAGTCTGGTACGC	0.929	1.2	0.727	0.124	1.42	1.95	1.04	0.52	-0.00335
CCAGACAGGTGAAAGGAAACTCAGTCTGGTACGC	-0.0541	0.0543	0.198	-0.167	0.41	-0.104	-0.669	-0.116	-0.334
GGAACGAAGGCATTCGAGTTGATAGCATGGCGAT	-0.976	-0.479	-0.164	-0.552	-0.562	0.655	-1.68	-0.337	-0.0499
GCGACTGGGGCATCAGCAGGCTACCATAACTTAA	0.21	-0.0453	0.15	-0.185	-0.168	-0.0992	0.158	-0.769	-0.693
TCATATAGGTAAAATGTGAAAGTCGGTGTGGTAA	-0.199	0.0549	-0.0961	1.45	0.646	-0.0922	-0.336	0.774	-0.00299
TCATATAGGTAGTACAGGTGAAAGTCGGCATCTA	0.475	0.549	0.317	1.32	1.02	0.404	0.361	0.794	0.606
ATATGTAGATTATCGGGTCATTCAGTTTGCGCAT	2.3	1.94	1.35	1.21	2.45	3.14	2.5		4.05
ATGTCTAGGTAACAAGTTCAGTGAAAGAGAGGAC	1.85	1.29	1.35	0.903	0.727	1.56	0.576	2.14	2.23
AGTCAAAGTTCAGGACGATGTAACGTAAAGCACG	2.88	3.94	4.82	2.83	2.53	1.92	0.0967	2.56	1.75
AATACAGGGTCATCGTAGGCCGGAGTACGCACAG	3.49	5.55	5.08	3.69	6.23	4.13	1.46	4.89	3.63
CGTCCAAGGTCAAGGTCAGTGATAGAGACTCGAA	5.36	6.7	7.67	3.76	6.55	4.48	3.93	4.95	3.53
ATATGTAGGTTAAGGGTCATTCTGGTTGGTTCGC	3.64	4.65	3.2	2.17	6.03	3.23	1.75		4.43
CAAACTAGGTCAAGGCCAAAGTCGGTTTGTGCCA	3.53	3.91	4.51	1.81	2.77	2.91	1.39	1.84	1.22
TCATATAGGTAAAGGCTAGGTGAAAGTCCGATCT	0.981	0.769	0.425	1.27	0.971	1.3	0.205	0.546	0.0425
CCTCGGAGGACAACAGGAGGTGAGAGCTGCCAGA	1.05	0.71	1.35	-0.141	-0.117	1.44	0.525	-0.342	-0.285
CCGAGCAGGCCAATCTGGGTCACTCAAGGCTTGA	2.28	1.25	1.68	0.0945	1.15	3.72	0.404	0.157	0.347
GGAACGAGAGCAAAGTTGATAGCATCTGTCGACG	-0.806	-0.113	-0.0315	-0.36	0.334	-0.711	-1.35	-0.413	-0.396
AGCATGAGGTTACCAAAGATCAGGGAAACGCTTG	1.04	2.27	1.81	1.12	2.78	2.96	0.893	1.28	0.309
CAAACTAGGTCACGAACGGTCAAAGTCGAATGAC	4.43	5.69	6.24	1.66	4.56	4.08	1.74	4.04	1.44
CGAACTAGGTCAAGGACGGTGAATCTCCGCACGC	2.96	3.53	4.38	0.975	2.64	2.88	1.24	1.14	-0.409
TCTTGTAGATCAACAGGGGGTTAAGAAAGATCGA	1.32	1.91	0.92	1.89	1.93	1.86	0.559	2.13	0.493
CGAAATAGGTCATTGACAGGACAGTGAATAGTAA	3.34	5.81	4.98	2.23	4.21	3.01	0.329	3.26	1.15
CCTTACGGGTCACCCCAGGTTATAGCATCGGAGT	3.53	5.05	4.77	0.177	5.34	5.16	1.21	4.91	1.41
ACTAGTTGGGCAGCTGAGGTCACACACAATTCGG	3.83	3.56	3.17	1.21	3.56	4.63	4.73	3.72	2.9
CGTCCAAGGTCAAAGGTCAGTTAAGAGATGACGG	5.64	8.47	7.74	3.83	9.85	5.11	2.91	6.49	3.63
ATCGAAAGGTCGAGGAGAGTATAGAGAAAGGGAA	2.25	4.13	3.86	0.539	4.21	1.94	-0.151	2.64	0.103
